Source: PubChem BioAssay (Tox21)
Values joined by “and” are separate entries in the source; they are usually repeats but may differ in a detail not shown here. Equal entries are not always repeated. Active and inactive are the calls of the source. Entries that show only a call come without a potency. Calls come from the whole dose curve.

Target: Thyrotropin-releasing hormone receptor (Homo sapiens) (UniProt P34981)
Experiment: qHTS assay to identify small molecule agonists of the thyrotropin-releasing hormone receptor (TRHR) signaling pathway (AID 1346891)
Conditions: TRHR-HEK293 calcium fluorescence, agonist mode; series mostly up to 57.6 µM
Excerpt: National Center for Advancing Translational Sciences [NCATS] NIH Chemical Genomics Center [NCGC] U.S. Environmental Protection Agency [EPA] National Institutes of Environmental Health Sciences [NIEHS] National Toxicology Program [NTP] Assay overview: Thyrotropin-releasing hormone (TRH) receptor (TRHR) is a G-protein-coupled receptor which binds the tripeptide thyrotropin releasing hormone. TRHR is found in the brain and, when bound by TRH, acts (through phospholipase C) to increase intracellular inositol trisphosphate. It plays a crucial role in the anterior pituitary where it controls the synthesis and secretion of thyroid stimulating hormone and prolactin. The TRHR-Hek293 assay is a cell-based assay, and it has the potential to screen G protein-coupled receptors. A compound/drug can either activate (agonist) or suppress (antagonist) GPCRs that can be monitored by levels of intracellular calcium. Using this assay, the Tox21 10K compound library was screened to identify potential TRHR agonists.
Assay Protocol Summary: The TRHR-Hek293 cells were dispensed at 1500cells/4uL/well in 1536-well black-clear bottom plates using a Multidrop dispenser. After the assay plates were incubated at a 37 C/5% CO2 incubator for 18 hours, 4 uL of Dye-Loading Solution was added to each well. The plates were incubated at 37 C for 2 hours. For agonist mode, 23 nL of compounds dissolved in DMSO, positive controls or DMSO only was transferred to the assay plate by a pin tool. The fluorescence intensity in the plates was measured using FDSS 7000EX kinetic plate reader for 3 min at 1 sec intervals. Each test compound was measured at 15 concentrations and in triplicates.
Potency is the fitted concentration of half-maximal effect.

Chain of Thyrotropin-releasing hormone receptor (Homo sapiens) (P34981 whole entry, looked up): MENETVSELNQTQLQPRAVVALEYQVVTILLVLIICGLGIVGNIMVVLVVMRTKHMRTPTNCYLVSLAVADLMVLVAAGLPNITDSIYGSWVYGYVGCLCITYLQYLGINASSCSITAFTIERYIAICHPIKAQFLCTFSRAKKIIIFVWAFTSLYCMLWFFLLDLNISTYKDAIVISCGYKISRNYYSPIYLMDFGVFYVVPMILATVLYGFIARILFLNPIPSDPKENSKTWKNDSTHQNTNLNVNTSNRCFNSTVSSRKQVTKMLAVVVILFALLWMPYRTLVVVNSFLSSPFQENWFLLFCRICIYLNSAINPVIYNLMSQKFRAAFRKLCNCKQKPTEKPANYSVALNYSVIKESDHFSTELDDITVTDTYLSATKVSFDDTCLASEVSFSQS

Row | SMILES | Potency
1 | CCC(C)Br (stereo not given) | inactive
2 | Oc1ccc([C@H]2CNCc3c2ccc(O)c3O)cc1O | inactive
3 | C[C@]12CC[C@H]3[C@@H](CCC4=CC(=O)CC[C@@H]43)[C@@H]1CC[C@@H]2OC(=O)CCc1ccco1 | inactive
4 | O=C(Nc1ccc(F)cc1F)c1cccnc1Oc1cccc(C(F)(F)F)c1 | inactive
5 | COP(=S)(OC)Oc1nc(Cl)c(Cl)cc1Cl | inactive
6 | O=[N+]([O-])C(Br)Br | inactive
7 | ClC1=C(Cl)[C@]2(Cl)[C@H]3[C@H]([C@@H]4C=C[C@H]3C4)[C@@]1(Cl)C2(Cl)Cl | inactive
8 | BrCCCBr | inactive
9 | CCC[CH2][Sn]([CH2]CCC)([CH2]CCC)[CH2]CCC | inactive
10 | CSSC | inactive
11 | ClCBr | inactive
12 | CC(=O)C(Cl)C(=O)N(C)C (stereo not given) | inactive
13 | O=[N+]([O-])c1cccc2cccc([N+](=O)[O-])c12 | inactive
14 | CC(Cc1ccc(O)cc1)NCC(O)c1cc(O)cc(O)c1 (stereo not given) | inactive
15 | N#Cc1c[nH]cc1-c1cccc2c1OC(F)(F)O2 | inactive
16 | CC1(C)[C@H](/C=C2\CCSC2=O)[C@@H]1C(=O)OCc1coc(Cc2ccccc2)c1 | inactive
17 | [F][Sn]([c]1ccccc1)([c]1ccccc1)[c]1ccccc1 | 4.36 µM (active)
18 | COc1c2c(cc3c1OCO3)CCN(C)C2 | inactive
19 | CCN(CC)C(=O)N[C@@H]1C=C2c3cccc4[nH]cc(c34)C[C@@H]2N(C)C1 | inactive
20 | CCCCON=O | inactive

Row | SMILES | Potency
21 | O=C1C[C@@H]2OCC=C3CN4CC[C@]56c7ccccc7N1[C@H]5[C@H]2[C@H]3C[C@H]46 | inactive
22 | Cc1ccc2cc3c(ccc4ccccc43)c3c2c1CC3 | inactive
23 | CCC1COC(Cn2cncn2)(c2ccc(Cl)cc2Cl)O1 (stereo not given) | inactive
24 | O=c1c2ccccc2c(=O)c2c1cc(Cl)c1[nH]c3c([nH]c12)c(Cl)cc1c(=O)c2ccccc2c(=O)c13 | inactive
25 | CC(Cc1ccccc1)N(C)Cc1ccco1 (stereo not given) | inactive
26 | COc1cnc(OC)n2nc(NS(=O)(=O)c3c(OCC(F)F)cccc3C(F)(F)F)nc12 | inactive
27 | CC(C)=CC1C(C(=O)OC(C#N)c2cccc(Oc3ccccc3)c2)C1(C)C (stereo not given) | inactive
28 | CN(C)CCc1c[nH]c2ccccc12 | inactive
29 | Nc1ccc(Cl)cc1C(=O)c1ccccc1F | inactive
30 | CCc1cccc(C)c1N(C(=O)CCl)[C@@H](C)COC | inactive
31 | CCOP(=O)(OCC)Oc1nc(Cl)c(Cl)cc1Cl | inactive
32 | [O]=[Cr][O][Cr]=[O] | inactive
33 | O=S(=O)(O)F | inactive
34 | CCOP(=S)(OCC)SC(CCl)N1C(=O)c2ccccc2C1=O (stereo not given) | inactive
35 | CSC(=O)c1c(C(F)F)nc(C(F)(F)F)c(C(=O)SC)c1CC(C)C | inactive
36 | CC1CCCC1 | inactive
37 | ClC1=C(Cl)[C@]2(Cl)[C@@H]3[C@H]4C[C@H]([C@@H]5O[C@H]45)[C@@H]3[C@@]1(Cl)C2(Cl)Cl | inactive
38 | O=C1C2(Cl)C3(Cl)C4(Cl)C(Cl)(Cl)C5(Cl)C3(Cl)C1(Cl)C5(Cl)C24Cl (stereo not given) | 30.4 µM (active) and 37.3 µM (active)
39 | CSC1=N[C@@](C)(c2ccccc2)C(=O)N1Nc1ccccc1 | inactive
40 | C[C@H]1[C@H](c2ccc(Cl)cc2)SC(=O)N1C(=O)NC1CCCCC1 | inactive
